High-throughput results as filed in PubChem.
An excerpt weighted towards active compounds, which were near 3.5% of everything screened.
Autofluor counter: flagged as autofluorescent in microsphere protease counterscreen | 360,000 tested, 3.1% active | compound autofluorescence counterscreen, microsphere flow cytometry; hits give high values | AID 624483 | fluorescence intensity (test concentration not listed); in the data active = fluorescence intensity above about 16000; inconclusive = no clear call, values can overlap the other calls
Anthrax LF prot: blocks Bacillus anthracis lethal factor protease. P15917. multiplex microsphere protease cleavage assay, LF. inhibition, % at 10 µM. 360,000 tested, 0.12% active
Target sequence (P15917 whole entry, looked up): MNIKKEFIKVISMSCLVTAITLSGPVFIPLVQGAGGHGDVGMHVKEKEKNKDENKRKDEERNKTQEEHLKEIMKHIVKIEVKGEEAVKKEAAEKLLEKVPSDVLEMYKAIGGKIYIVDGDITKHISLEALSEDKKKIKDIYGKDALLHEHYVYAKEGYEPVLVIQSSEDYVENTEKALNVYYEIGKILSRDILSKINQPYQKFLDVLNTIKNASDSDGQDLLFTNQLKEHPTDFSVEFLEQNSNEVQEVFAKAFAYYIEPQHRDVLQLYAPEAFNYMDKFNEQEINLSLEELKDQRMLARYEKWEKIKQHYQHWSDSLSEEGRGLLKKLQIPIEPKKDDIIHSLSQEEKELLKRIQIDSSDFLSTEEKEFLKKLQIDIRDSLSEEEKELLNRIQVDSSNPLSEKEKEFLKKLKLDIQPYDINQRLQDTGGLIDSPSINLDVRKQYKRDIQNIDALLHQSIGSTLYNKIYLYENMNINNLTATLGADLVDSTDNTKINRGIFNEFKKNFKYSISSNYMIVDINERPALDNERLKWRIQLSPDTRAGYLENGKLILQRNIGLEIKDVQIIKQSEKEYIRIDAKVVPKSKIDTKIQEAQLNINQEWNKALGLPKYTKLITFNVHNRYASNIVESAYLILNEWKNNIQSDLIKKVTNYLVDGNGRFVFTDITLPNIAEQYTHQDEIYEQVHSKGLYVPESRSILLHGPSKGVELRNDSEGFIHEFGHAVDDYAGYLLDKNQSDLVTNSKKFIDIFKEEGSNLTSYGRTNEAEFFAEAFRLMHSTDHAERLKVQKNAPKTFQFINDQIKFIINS
BoNT-A LC inh2: blocks Botulinum neurotoxin A light chain protease; multiplex microsphere protease substrate cleavage, flow cytometry; 360,000 tested, 0.17% active; AID 588499; inhibition, % at 10 µM
BoNT-F LC inh: inhibitors of Botulinum neurotoxin F light chain protease; Multiplex microsphere protease cleavage assay, flow cytometry; inhibition, % at 10 µM; 360,000 tested, 0.22% active; AID 588497; in the data active = inhibition above about 35%, passing the limit was not always enough; inconclusive = no clear call, values can overlap the other calls
SARS 3CLpro inh: SARS-CoV 3CLpro protease inhibition; inhibition, % at 6 µM; P0C6X7; 290,000 tested, 0.14% active; recombinant SARS-CoV 3CLpro, quenched FRET peptide cleavage; in the data active = inhibition above about 12%
BoNTA LC inh 1: blocks botulinum neurotoxin A light chain protease; shares compounds with BoNT-F LC inh; multiplex microsphere protease assay, flow cytometry; inhibition, % at 10 µM; 720 tested, 3% active; AID 602139; in the data active = inhibition above about 32%
BoNTF LC inh 1: blocks botulinum neurotoxin F light chain protease. shares compounds with BoNT-F LC inh. multiplex microsphere protease cleavage assay, flow cytometry. inhibition, % at 10 µM. 720 tested, under 10 active. AID 602140; call rule not given here
Anthrax LF CP1: Bacillus anthracis lethal factor protease inhibition; multiplex microsphere protease cleavage assay, LF; inhibition, % at 10 µM; 720 tested, under 10 active; shares compounds with BoNT-F LC inh; call rule not given here
Large screens that a line does not name were inactive (follow-up assays come after a bar, where shown). Cut-off read from the data, not from the text of the source, unless noted: active = inhibition above about 30%; inconclusive = no clear call, values can overlap the other calls; inactive = below that.

O=C(CSc1nncn1-c1ccccc1)c1c[nH]c2ccccc12	BoNT-A LC inh2 53 | BoNTA LC inh 1 inactive | BoNTF LC inh 1 inactive | Anthrax LF CP1 inactive
CN1CCc2c(sc3c2c(=O)n(-c2ccccc2)c2nnc(SCc4ccc(F)cc4)n32)C1	none (no result: SARS 3CLpro inh)
CCN(C(=O)COc1nc(C)cc(C)c1C#N)c1ccccc1	Anthrax LF prot 38 | BoNTA LC inh 1 inactive | BoNTF LC inh 1 inactive | Anthrax LF CP1 inactive
COc1cc(OC)cc(C(=O)NCc2ccc3c(c2)cc(C)n3C)c1	BoNT-A LC inh2 73.1 | BoNTA LC inh 1 inactive | BoNTF LC inh 1 inactive | Anthrax LF CP1 inactive
O=c1c2ccccc2nnn1-c1ccc(Br)cc1	BoNT-F LC inh 41 | BoNTA LC inh 1 inactive | BoNTF LC inh 1 inactive | Anthrax LF CP1 inactive
O=C(CC1C(=O)N(c2ccccc2)C(=S)N1c1ccccc1)c1ccc(Br)cc1 (centres undefined)	none
COc1ccc(NC(=O)CCCSc2nc(-c3ccco3)cc(C(F)(F)F)n2)cc1OC	none
Cc1nn(C)cc1NC(=O)c1cc2nc(-c3ccco3)cc(C(F)(F)F)n2n1	none | BoNTA LC inh 1 inactive | BoNTF LC inh 1 inactive | Anthrax LF CP1 inactive
O=C(c1ccccc1)N1CCN(Cc2cccc(Oc3ccccc3)c2)CC1	BoNT-F LC inh 38.2 | BoNTA LC inh 1 inactive | BoNTF LC inh 1 inactive | Anthrax LF CP1 inactive
CCOc1ccc(-c2nnc3sc(-c4ccccc4OC)nn23)cc1	none
CCC(C)(C)NC(=O)C(c1cccn1C)N(C(=O)Cn1nnc2ccccc21)c1ccc(F)cc1 (centres undefined)	none
O=C(COc1ccc(S(=O)(=O)NCc2ccccc2)cc1Cl)NCc1ccccn1	BoNT-F LC inh 68.3 | BoNTA LC inh 1 inactive | BoNTF LC inh 1 inactive | Anthrax LF CP1 inactive
COCCNC(=S)N1CCN(c2nc(-c3cccc(OC)c3)cs2)CC1	none
COc1cc(C2CC(=O)c3cnc(NC(=O)c4ccco4)nc3C2)cc(OC)c1OC (centres undefined)	none
COCCN1CCN(Cc2nc(Cc3ccc(OC)c(OC)c3)no2)CC1	none
Brc1ccc2c(c1)C(c1cccnc1)=NNC(c1cccs1)=N2	none
O=C(NCC(=O)N1CCCC1)c1ccc(Cl)cc1	Anthrax LF prot 31 | BoNTA LC inh 1 inactive | BoNTF LC inh 1 inactive | Anthrax LF CP1 inactive
COc1ccc(CNC(=O)CSc2nnc(NC(=O)C3CC3)s2)cc1	BoNT-F LC inh 35 | BoNTA LC inh 1 inactive | BoNTF LC inh 1 inactive | Anthrax LF CP1 inactive
CCC(=O)NC(c1cccc([N+](=O)[O-])c1)c1c(OC(C)=O)ccc2ccccc12 (centres undefined)	none
COc1cc(NC(=O)COc2ccc(-n3ccnc3)cc2)cc(OC)c1	none
COc1ccc(-c2cc(-c3cccs3)nc3sc(C#N)c(N)c23)cc1	BoNT-A LC inh2 40.2 | BoNTA LC inh 1 inactive | BoNTF LC inh 1 inactive | Anthrax LF CP1 inactive
Cc1cc2cc(CNC(=O)CCC(=O)O)ccc2[nH]1	none | BoNTA LC inh 1 inactive | BoNTF LC inh 1 inactive | Anthrax LF CP1 inactive
CCCCNc1nnc(SCC(=O)c2c[nH]c3ccccc23)s1	BoNT-A LC inh2 54 | BoNTA LC inh 1 inactive | BoNTF LC inh 1 inactive | Anthrax LF CP1 inactive
O=C(Nc1cccc(C(F)(F)F)c1)c1sc(Cl)nc1C(F)(F)F	Anthrax LF prot 33.3, BoNT-F LC inh 40.1 | BoNTA LC inh 1 inactive | BoNTF LC inh 1 inactive | Anthrax LF CP1 inactive
CCn1ccnc1CN1CCN(CC=C(C)C)C(CCO)C1 (centres undefined)	BoNT-F LC inh 48 | BoNTA LC inh 1 inactive | BoNTF LC inh 1 inactive | Anthrax LF CP1 inactive
CCCC(=O)Nc1nnc(SCC(=O)Nc2ccc(OCC)cc2)s1	none (no result: SARS 3CLpro inh)
COc1ccc(CC(=O)NCc2ccc3c(c2)cc(C)n3C)cc1OC	BoNT-A LC inh2 51 | BoNTA LC inh 1 inactive | BoNTF LC inh 1 inactive | Anthrax LF CP1 inactive
O=C(CCCSc1nc2ccccc2[nH]1)NCc1ccccc1	none
COc1ccc(C(=O)c2sc3nc(C)cc(-c4cccs4)c3c2N)cc1	BoNT-A LC inh2 56.4 | BoNTA LC inh 1 inactive | BoNTF LC inh 1 inactive | Anthrax LF CP1 inactive
CCOC(=O)N1CCN(C(=O)c2cn(CC)c3ccc(S(=O)(=O)N4CCC(C)CC4)cc3c2=O)CC1	none
O=C1CC=C2C3CC4N(CCC45c4cc(O)c(O)cc4N1C25)CC3=CCBr (centres undefined)	none (no result: SARS 3CLpro inh)
Cc1c(C(=O)N2CCCCC2)oc2ccccc12	none (no result: SARS 3CLpro inh)
Cc1ccccc1NC(=O)c1cccnc1	BoNT-F LC inh 66 | BoNTA LC inh 1 inactive | BoNTF LC inh 1 inactive | Anthrax LF CP1 inactive
CN(CCCN1CCOCC1)Cc1nc(-c2ccccc2)no1	none
COc1ccc(OC)c(NC(=O)Cc2nn(C)c(=O)c3ccccc23)c1	none
COC(=O)[C@H](Cc1ccccc1)NC(=O)N1CCN(c2ccc(F)cc2)CC1	none (no result: Autofluor counter, Anthrax LF prot, BoNT-A LC inh2, BoNT-F LC inh)
COc1c(C)cccc1C(=O)NCc1ccc2c(c1)OCO2	BoNT-F LC inh 35.6 | BoNTA LC inh 1 inactive | BoNTF LC inh 1 inactive | Anthrax LF CP1 inactive
COc1ccccc1-c1c(-c2ccc(OCC(=O)NN)cc2O)n[nH]c1C(F)(F)F	none
CCCS(=O)(=O)NC(=O)C1(C)CCN(C(=O)c2ccc(OC)cc2OC)C1 (centres undefined)	none (no result: SARS 3CLpro inh)
COc1ccc(OCCC(=O)OCC(=O)NCc2ccccc2OC)cc1	none (no result: SARS 3CLpro inh)
CN(C)S(=O)(=O)c1cccc(C(=O)Nc2ccccc2N2CCCCC2)c1	none
CCOC(=O)Nc1ccc(S(=O)(=O)Nc2nccc(C)n2)cc1	Autofluor counter inconclusive, Anthrax LF prot inconclusive, BoNT-A LC inh2 inconclusive, BoNT-F LC inh inconclusive
O=C(Cn1nc(-c2ccccc2)ccc1=O)NCCCN1CCOCC1	none
Nc1ccc(Oc2ncccn2)cc1	none
Clc1ccc(-c2ncc3ccccn23)cc1	BoNT-A LC inh2 51 | BoNTA LC inh 1 inactive | BoNTF LC inh 1 inactive | Anthrax LF CP1 inactive
Cc1ccc2cc3cc(C(=O)NCCN4CCOCC4)oc3nc2c1	BoNT-F LC inh 35 | BoNTA LC inh 1 inactive | BoNTF LC inh 1 inactive | Anthrax LF CP1 inactive
Cc1ccc(N2C(=O)C3C(C2=O)N2C(c4cccs4)C4C(=O)N(c5ccc(C)cc5)C(=O)C4N2C3c2cccs2)cc1 (centres undefined)	none
CCOc1ccccc1Nc1nc(-c2sc(C)nc2C)cs1	BoNT-F LC inh 41 | BoNTA LC inh 1 inactive | BoNTF LC inh 1 inactive | Anthrax LF CP1 inactive
COc1ccc(-n2nc(C(=O)NCC(=O)NCc3cccc(F)c3)c3ccccc3c2=O)cc1Cl	BoNT-F LC inh 36.3 | BoNTA LC inh 1 inactive | BoNTF LC inh 1 inactive | Anthrax LF CP1 inactive
CCOC(=O)/C(=N/Nc1ccc(C)cc1)S(=O)(=O)c1ccc(Cl)cc1	none
Cc1ccc(NC(=O)C2Cc3ccccc3O/C2=N\O)cc1C (centres undefined)	none
CCOC(=O)C1=C(C)OC(N)=C(C#N)C1c1ccccc1 (centres undefined)	none
COCC(=O)NCc1ccc2c(c1)cc(C)n2C	none | BoNTA LC inh 1 inactive | BoNTF LC inh 1 inactive | Anthrax LF CP1 inactive
COc1cccc(NC(=O)c2ccc3c(O)c(S(=O)(=O)c4ccccc4)c(=O)[nH]c3c2)c1	none
Cc1nn(-c2ccccc2)c2sc(C(=O)N3CCCCC3)cc12	BoNT-F LC inh 38 | BoNTA LC inh 1 inactive | BoNTF LC inh 1 inactive | Anthrax LF CP1 inactive
CCN(CC)S(=O)(=O)c1ccc(C)c(C(=O)Oc2cccc(-c3cnc4ccccc4n3)c2)c1	BoNT-F LC inh 34.9 | BoNTA LC inh 1 inactive | BoNTF LC inh 1 inactive | Anthrax LF CP1 inactive
O=C(CCn1c(=O)sc2ccccc21)NC1=NCCS1	none
